According to PubChem BioAssay (NCI):
This is part of a sample that, as a whole, favours compounds with a hit. Of some 79,000 tested, about 15% had one in any assay. Values without a mark were called inactive. The source made the active and inactive calls. No stated cut-off is given here; in the data, active means growth inhibition above about 70%; inactive means the rest.

Columns and labels:
[1] = NCI Yeast Anticancer Drug Screen. Data for the rad50 strain (AID 155);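 further: 0% = growth of vehicle-only cultures of the same strain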; details: S. cerevisiae rad50 strain growth inhibition; at 50.0 µM; hits give high values
Method in brief: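 Growth of the mutant yeast was measured after compound exposure and referenced to vehicle-treated cultures.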

[2] = NCI Yeast Anticancer Drug Screen. Data for the mec2-1 strain (AID 157); details: S. cerevisiae mec2-1 strain, at 50.0 µM, hits give high values
Method in brief: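 Yeast mec2-1 mutant treated with compound. Readout: growth inhibition vs vehicle controls.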

[3] = NCI Yeast Anticancer Drug Screen. Data for the sgs1 mgt1 strain (AID 161);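 further: 0% = growth of cultures given vehicle only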; details: S. cerevisiae sgs1 mgt1 strain, at 50.0 µM, hits give high values
Method in brief: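 Test agents were incubated with a DNA-repair-mutant yeast strain. Growth was then read and compared against vehicle-treated controls.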

[4] = NCI Yeast Anticancer Drug Screen. Data for the cln2 rad14 strain (AID 165);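 further: 0% = growth equal to vehicle treated cultures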; details: S. cerevisiae cln2 rad14 strain, at 50.0 µM, hits give high values
Method in brief: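 cln2 rad14 yeast strain; compound exposure; growth inhibition read vs vehicle controls.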

[5] = NCI Yeast Anticancer Drug Screen. Data for the bub3 strain (AID 167); details: S. cerevisiae bub3 mutant strain, at 50.0 µM, hits give high values
Method in brief: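 Whole-cell yeast assay. The mutant strain was incubated with compounds, and growth inhibition was determined by comparison with vehicle-treated cells.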

[6] = NCI Yeast Anticancer Drug Screen. Data for the mlh1 rad18 strain (AID 175); details: S. cerevisiae mlh1 rad18 strain growth inhibition; at 50.0 µM; hits give high values
Method in brief: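 Yeast w/ defined DNA-repair lesions; compound exposure; growth vs vehicle controls → % inhibition.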

SMILES: CC(=O)C[n+]1ccccc1Sc1ccc(Cl)cc1
- growth inhibition [1]: 12.6%
- growth inhibition [2]: -9.25%
- growth inhibition [3]: 14.1%
- growth inhibition [4]: 19.1%
- growth inhibition [5]: 3.55%
- growth inhibition [6]: 56.7%

SMILES: O=C(CC1(O)C(=O)Nc2ccc(Br)cc21)c1ccc(Cl)cc1Cl (stereo unspecified)
- growth inhibition [1]: 44.9%
- growth inhibition [2]: 36.7%
- growth inhibition [3]: 69%
- growth inhibition [4]: 37%
- growth inhibition [5]: 48.2%
- growth inhibition [6]: 33.9%

SMILES: CCCCCCCN(CCCCCCC)CC(O)c1cc2ccccc2c2cc(Br)ccc12 (stereo unspecified)
- growth inhibition [1]: -52.9%
- growth inhibition [2]: -33%
- growth inhibition [3]: -41%
- growth inhibition [4]: -25%
- growth inhibition [5]: -69.1%
- growth inhibition [6]: -109%

SMILES: O=C(c1ccc(F)cc1)c1cccc(C(=O)c2ccc(F)cc2)n1
- growth inhibition [1]: -16.8%
- growth inhibition [2]: -24%
- growth inhibition [3]: -29.9%
- growth inhibition [4]: 8.15%
- growth inhibition [5]: -3.4%
- growth inhibition [6]: -36.1%

SMILES: Cc1ccc(NC(=O)/C=C/c2ccccc2)cc1Cl
- growth inhibition [1]: 2%
- growth inhibition [2]: 14.2%
- growth inhibition [3]: 8.15%
- growth inhibition [4]: -5.5%
- growth inhibition [5]: 27.4%
- growth inhibition [6]: 16.1%

SMILES: COc1ccc(OC)c(NC(=O)Nc2ccc(I)cc2)c1
- growth inhibition [1]: 46.8%
- growth inhibition [2]: 42%
- growth inhibition [3]: 33.9%
- growth inhibition [4]: 15.1%
- growth inhibition [5]: 52.9%
- growth inhibition [6]: 56%

SMILES: COc1ccc(CCN/C=C(\C)C(=O)c2ccc(F)cc2)cc1OC
- growth inhibition [1]: 11.2%
- growth inhibition [2]: -4.6%
- growth inhibition [3]: -13.6%
- growth inhibition [4]: -29.2%
- growth inhibition [5]: -13.9%
- growth inhibition [6]: -4.5%

SMILES: CCCCCCCc1cc(=O)[nH]c(=S)[nH]1
- growth inhibition [1]: 4.05%
- growth inhibition [2]: -4.9%
- growth inhibition [3]: 0.5%
- growth inhibition [4]: -10.8%
- growth inhibition [5]: 11.3%
- growth inhibition [6]: -5.4%

SMILES: CNC(=S)NC
- growth inhibition [1]: 11.9%
- growth inhibition [2]: 11.1%
- growth inhibition [3]: 13.4%
- growth inhibition [4]: -51.1%
- growth inhibition [5]: 0.2%
- growth inhibition [6]: -13.8%

SMILES: [N-]=[N+]=CC(=O)C1OC1c1ccc2ccccc2c1 (stereo unspecified)
- growth inhibition [1]: 0.8%
- growth inhibition [2]: 21.6%
- growth inhibition [3]: 0.8%
- growth inhibition [4]: 1.5%
- growth inhibition [5]: 14.3%
- growth inhibition [6]: 22.9%

SMILES: O=C1CC2(CCCC2)C(=O)N1c1cccc([N+](=O)[O-])c1
- growth inhibition [1]: 10.8%
- growth inhibition [2]: 5%
- growth inhibition [3]: 17.4%
- growth inhibition [4]: 11%
- growth inhibition [5]: 11.7%
- growth inhibition [6]: -4.85%

SMILES: CC(C)(C)c1ccc2c(c1)CNCCNCCNCc1cc(C(C)(C)C)ccc1OCC1(CO2)COc2ccc(C(C)(C)C)cc2CNCCNCCNCc2cc(C(C)(C)C)ccc2OC1
- growth inhibition [1]: 91% (active)
- growth inhibition [2]: 93% (active)
- growth inhibition [3]: 92% (active)
- growth inhibition [4]: 91.2% (active)
- growth inhibition [5]: 92.2% (active)
- growth inhibition [6]: 89.8% (active)

SMILES: COC(=O)C(c1ccccc1)C(CBr)(OC)c1ccccc1 (stereo unspecified)
- growth inhibition [1]: 18.8%
- growth inhibition [2]: 8.85%
- growth inhibition [3]: 12.5%
- growth inhibition [4]: 15.8%
- growth inhibition [5]: 13.6%
- growth inhibition [6]: 27.1%

SMILES: Cc1[nH]n(-c2ccccc2)c(=O)c1/C=N\C(N)=S
- growth inhibition [1]: -37%
- growth inhibition [2]: -37.9%
- growth inhibition [3]: -34.1%
- growth inhibition [4]: -50.9%
- growth inhibition [5]: -48%
- growth inhibition [6]: -25.1%

SMILES: CN1C(=S)CSc2ccccc21
- growth inhibition [1]: -8.5%
- growth inhibition [2]: -4%
- growth inhibition [3]: -11.3%
- growth inhibition [4]: 26%
- growth inhibition [5]: -9.75%
- growth inhibition [6]: 1.85%

SMILES: N/N=C/c1ccc2ccccc2n1
- growth inhibition [1]: -14.4%
- growth inhibition [2]: -12.6%
- growth inhibition [3]: -17.4%
- growth inhibition [4]: -1.75%
- growth inhibition [5]: 12.6%
- growth inhibition [6]: -19.6%

SMILES: Fc1ccccc1CSc1n[nH]c(=S)c2nc[nH]c12
- growth inhibition [1]: 4.05%
- growth inhibition [2]: 8.3%
- growth inhibition [3]: 17.8%
- growth inhibition [4]: -12.3%
- growth inhibition [5]: 0.3%
- growth inhibition [6]: 12%

SMILES: Cc1ccc(S(=O)(=O)N2CN3CN(C2)CN(S(=O)(=O)c2ccc(C)cc2)C3)cc1
- growth inhibition [1]: 0.4%
- growth inhibition [2]: -26.9%
- growth inhibition [3]: -9.15%
- growth inhibition [4]: 9.05%
- growth inhibition [5]: 6.4%
- growth inhibition [6]: -4.2%

SMILES: COC(=O)CCS/C=C/C(=O)O
- growth inhibition [1]: 11.1%
- growth inhibition [2]: -8.6%
- growth inhibition [3]: -2.4%
- growth inhibition [4]: -34.4%
- growth inhibition [5]: 4.25%
- growth inhibition [6]: 4.35%

SMILES: OC1c2ccccc2-c2ccc(NCc3ccc4c(c3)OCO4)cc21 (stereo unspecified)
- growth inhibition [1]: 48.8%
- growth inhibition [2]: -11.2%
- growth inhibition [3]: 17.4%
- growth inhibition [4]: -5.2%
- growth inhibition [5]: -4.1%
- growth inhibition [6]: 19.4%

SMILES: CN(C)c1cc(N(C)C)c2cc(C#N)ccc2n1
- growth inhibition [1]: 15.4%
- growth inhibition [2]: 3.05%
- growth inhibition [3]: 17.2%
- growth inhibition [4]: -5.45%
- growth inhibition [5]: 0.9%
- growth inhibition [6]: 5.75%

SMILES: Cc1ccc(N(C)C(=O)Nc2ccccc2)c(C)c1
- growth inhibition [1]: 4.1%
- growth inhibition [2]: 3.6%
- growth inhibition [3]: 8.6%
- growth inhibition [4]: -20.6%
- growth inhibition [5]: 4.55%
- growth inhibition [6]: -12.8%

SMILES: Nc1c(S(=O)(=O)O)cc(Br)c2c1C(=O)c1ccccc1C2=O
- growth inhibition [1]: 54.5%
- growth inhibition [2]: 15.8%
- growth inhibition [3]: 38.7%
- growth inhibition [4]: 38%
- growth inhibition [5]: 45.8%
- growth inhibition [6]: 56.4%

SMILES: CC1NC(C(=O)O)Cc2cc(O)c(O)cc21 (stereo unspecified)
- growth inhibition [1]: -21.2%
- growth inhibition [2]: -36.6%
- growth inhibition [3]: -30.8%
- growth inhibition [4]: 5.35%
- growth inhibition [5]: -34.8%
- growth inhibition [6]: -49.2%

SMILES: CC(CC(=O)Nc1ccccc1)C(=O)O (stereo unspecified)
- growth inhibition [1]: 7.85%
- growth inhibition [2]: -7.1%
- growth inhibition [3]: -10.8%
- growth inhibition [4]: -26.4%
- growth inhibition [5]: 5.55%
- growth inhibition [6]: 2.55%

SMILES: CCN(CC)CCOC(=O)Cc1ccc2c(=O)cc(-c3ccc(C)cc3)oc2c1
- growth inhibition [1]: 7.75%
- growth inhibition [2]: -18.4%
- growth inhibition [3]: -13.6%
- growth inhibition [4]: 0.75%
- growth inhibition [5]: -1.55%
- growth inhibition [6]: -54.5%

SMILES: COc1cc2c(cc1C(CC(C)=O)c1cc(OC)c(OC)c(OC)c1)OCO2 (stereo unspecified)
- growth inhibition [1]: -11.6%
- growth inhibition [2]: -10.2%
- growth inhibition [3]: -12%
- growth inhibition [4]: -5.3%
- growth inhibition [5]: 11%
- growth inhibition [6]: -6.15%

SMILES: COC(=O)c1cc(=O)[nH]c(=O)[nH]1
- growth inhibition [1]: -10.6%
- growth inhibition [2]: -12.8%
- growth inhibition [3]: -15.8%
- growth inhibition [4]: 9.45%
- growth inhibition [5]: -13.5%
- growth inhibition [6]: -15.9%

SMILES: COc1ccc(C(C)=O)c(OC(C)=O)c1OC(C)=O
- growth inhibition [1]: 4.05%
- growth inhibition [2]: 0.95%
- growth inhibition [3]: 6.25%
- growth inhibition [4]: 10%
- growth inhibition [5]: 5.8%
- growth inhibition [6]: 17.2%

SMILES: CCC(C(=O)NC1c2ccccc2Oc2ccccc21)c1ccccc1 (stereo unspecified)
- growth inhibition [1]: -0.85%
- growth inhibition [2]: -9.85%
- growth inhibition [3]: 0.55%
- growth inhibition [4]: -12.4%
- growth inhibition [5]: 4.5%
- growth inhibition [6]: -2.5%

SMILES: O=C(/C=C/NC(=O)OCc1ccccc1)OCc1ccccc1
- growth inhibition [1]: 9.35%
- growth inhibition [2]: -5.5%
- growth inhibition [3]: -0.9%
- growth inhibition [4]: 17.1%
- growth inhibition [5]: 3.55%
- growth inhibition [6]: 0.95%

SMILES: OCC1OC(n2ncc3c(Nc4ccccc4)ncnc32)C(O)C1O (stereo unspecified)
- growth inhibition [1]: 17.1%
- growth inhibition [2]: 18.3%
- growth inhibition [3]: 6.75%
- growth inhibition [4]: -5.7%
- growth inhibition [5]: 6.9%
- growth inhibition [6]: 17.9%

SMILES: O=[N+]([O-])C1C=Nc2ccccc2N=C1
- growth inhibition [1]: 19.7%
- growth inhibition [2]: -16.6%
- growth inhibition [3]: 18.1%
- growth inhibition [4]: 21.4%
- growth inhibition [5]: 5%
- growth inhibition [6]: 19.6%

SMILES: COC(=O)/C=C/c1ccc(OC(C)=O)c(OC)c1
- growth inhibition [1]: -1.9%
- growth inhibition [2]: 3.55%
- growth inhibition [3]: -13.6%
- growth inhibition [4]: -19.1%
- growth inhibition [5]: 16.6%
- growth inhibition [6]: -4.9%

SMILES: CCC(O)(c1ccc(OC)cc1)C(c1ccc(OCc2ccccc2)cc1)c1ccc(OCc2ccccc2)cc1 (stereo unspecified)
- growth inhibition [1]: 18.9%
- growth inhibition [2]: -22.2%
- growth inhibition [3]: 5.5%
- growth inhibition [4]: 10.8%
- growth inhibition [5]: -10.1%
- growth inhibition [6]: -12.9%

SMILES: CCN(CC)CCNC(=O)c1ccc(NCN2C(=O)NC(c3ccccc3)(c3ccccc3)C2=O)cc1
- growth inhibition [1]: -24.1%
- growth inhibition [2]: 3.4%
- growth inhibition [3]: 8.45%
- growth inhibition [4]: 26.3%
- growth inhibition [5]: 15.7%
- growth inhibition [6]: 50.8%
